In the library only some 0.67% were active in any assay of this set; here they are far more common.
Vc quorum ag: inducers of Vibrio cholerae quorum light production without autoinducers, primary screen, BH1578 luxS cqsA deficient, single point; V. cholerae BH1578 lux reporter, luminescence, 6 h; activation, % at 18.7 µM; actives 0.16% (n = 350,000); in the data active = activation mostly above about 9.7%, no sharp cut-off
Sa RN4220 lethal: growth inhibition of S. aureus RN4220, primary screen, OD600; 16 h; inhibition, % (test concentration not listed); actives 0.33% (n = 330,000); in the data active = inhibition above about 85%
TcdB inh: TcdB glycohydrolase inhibitors, primary screen, biochemical, single point, plate reader; Toxin B (Clostridioides difficile), P18177; TcdB glycohydrolase enzymatic assay; actives 0.24% (n = 350,000); inhibition, % at 9.99 µM; AID 652162, 2013; in the data active = inhibition above about 10%
ugtP null kill: growth inhibition of ugtP-null S. aureus, primary screen, RN4220 ugtP deletion, OD600; growth inhibition, % (test concentration not listed); 16 h; actives 0.54% (n = 330,000); in the data active = growth inhibition above about 68%
Of the large screens only hits and unclear results are named; the others gave an inactive call; ! = a repeat was not active.

O=C(O)c1ccccc1NN=Cc1c(Sc2nnnn2-c2ccccc2)nc2ccccn2c1=O	none (no result: Vc quorum ag, TcdB inh)
N#CC(C#N)=C(Nc1ccc(F)cc1)SCc1cccc(Br)c1	Sa RN4220 lethal 100, ugtP null kill 96
NC(N)=NS(=O)(=O)c1ccc(NC(=S)NC(=O)Cc2ccc(Cl)cc2)cc1	ugtP null kill 88
CNc1ccc2oc(C[C@H]3O[C@@]4(CC[C@H]3C)O[C@H]([C@H](C)C(=O)c3ccc[nH]3)[C@H](C)C[C@H]4C)nc2c1C(=O)O	none (no result: Sa RN4220 lethal, ugtP null kill)
CCC1(C)Cc2ccccc2-c2nc(-c3ccccc3)oc(=O)c21 (stereo not given)	ugtP null kill 85.3 (no result: TcdB inh)
N=C1SC(c2ccccc2)C(=O)N1c1ncc(Cc2ccccc2Cl)s1 (stereo not given)	ugtP null kill 89.9 (no result: TcdB inh)
CN(c1ccccc1)S(=O)(=O)c1ccc(C(=O)Nc2nnc(-c3ccc(F)cc3)o2)cc1	Sa RN4220 lethal 99.6, ugtP null kill 99.9 (no result: Vc quorum ag, TcdB inh)
CC(C)CN1CCN(CC#Cc2ccccc2)CC1CCO (stereo not given)	TcdB inh 10
Cc1ccc2c(Cl)cc(Cl)c(O)c2n1	Sa RN4220 lethal 99, ugtP null kill 99
O=C(Cc1ccccc1)Nc1cccc([N+](=O)[O-])c1	none
CC(=O)Nc1ccccc1O	TcdB inh 19.5
CC(C(=O)NCc1ccc(S(C)(=O)=O)cc1)C1C[C@]1(C)C(NC(=O)OCc1ccccc1)c1ccccc1 (stereo not given in full)	none (no result: Vc quorum ag, TcdB inh)
Cn1cccc1C(=O)OCc1ccc(C(C)(C)C)cc1	ugtP null kill 94
N#Cc1ccc(C(=O)N/N=C/c2cn(CC(=O)O)c3ccccc23)c(F)c1	TcdB inh 11.8 (no result: Sa RN4220 lethal, ugtP null kill)
Cc1cc(C(C)(C)C)cc(CN2CCN(S(=O)(=O)c3cccs3)CC2)c1O	TcdB inh 11 (no result: Sa RN4220 lethal, ugtP null kill)
Oc1c(Cl)cc(Cl)c2cccnc12	none
Cc1cccc(CSC(=N)N)c1	none
COc1cc(/C=N/Nc2nc3ccccc3[nH]2)ccc1O	TcdB inh 20 (no result: Sa RN4220 lethal, ugtP null kill)
Nc1nc(NCc2ccco2)nc(N2CCCCCC2)c1[N+](=O)[O-]	Sa RN4220 lethal 95.0, ugtP null kill 98.5 (no result: TcdB inh)
O=C(O)c1cc(-c2ccc(-c3c(-c4ccc5c(c4)OCO5)noc3-c3ccsc3)cc2)nc2ccccc12	Sa RN4220 lethal 96.3, ugtP null kill 93.7
Cc1ccc([N+](=O)[O-])cc1	none
OC(CNCC(c1ccc(Cl)cc1Cl)c1c[nH]c2ccccc12)c1ccccc1 (stereo not given)	Sa RN4220 lethal 99.7, ugtP null kill 96.8
COc1cc(C=NNC(=O)c2cc(C)oc2C)ccc1O	none (no result: Vc quorum ag, TcdB inh)
C=C(CO)CC1CC(O)[C@]2(C)OC3CC4OC5C[C@]6(C)O[C@]7(C)CCC8OC9C[C@]%10(C)OC%11C(C)=CC(=O)OC%11CC%10OC9CC(C)C8OC7CC6O[C@]5(C)CC=CC4OC3CC2O1 (stereo not given in full)	none (no result: Vc quorum ag, TcdB inh)
CN1CCN(C=C2SC(=S)NC2=O)CC1	none (no result: Vc quorum ag, TcdB inh)
CO[C@@]1(NC(=O)CSCC#N)C(=O)N2C(C(=O)O)=C(CSc3nnnn3C)CSC21 (stereo not given in full)	none (no result: Vc quorum ag, TcdB inh)
C(CCc1ccccc1)=Nn1cnnc1	none (no result: Vc quorum ag, TcdB inh)
Cc1ccccc1NC1=C/C(=N\S(=O)(=O)c2cccs2)c2ccccc2C1=O	Sa RN4220 lethal 99, ugtP null kill 88 (no result: TcdB inh)
CCOC(=O)/C(=C/C=C1\Sc2cc(C)c(C)cc2N1CC)C(C)=O	none
COc1cccc(Nc2nc(-c3ccccc3)nc3ccccc23)c1	ugtP null kill 91
Cc1ccc(NC2=C(NC(=O)c3ccccc3)C(=O)c3ccccc3C2=O)cc1Cl	Sa RN4220 lethal 86, ugtP null kill 88 (no result: TcdB inh)
CC(=O)c1ccc(-n2c(C)ccc2-c2ccccc2)cc1	none (no result: TcdB inh)
Cc1cccc(OCCC(=O)NCC(=O)Nc2cccc(C)c2C)c1	TcdB inh 19
COc1ccc(-c2nc3oc4cc(OC)ccc4c(=O)c3c(=O)n2Cc2ccco2)cc1	ugtP null kill 98 (no result: TcdB inh)
NC(=O)C1CC2(CC(c3cccc(NC(=O)COc4ccc(Cl)cc4)c3)=NO2)CN1C(=O)c1ccccc1 (stereo not given)	none (no result: Vc quorum ag, TcdB inh)
CC(NC(=O)c1[nH]cnc1C(=O)Nc1ccc(CNC(=O)OC(C)(C)C)cc1)C(=O)OCc1ccccc1 (stereo not given)	none (no result: Vc quorum ag, TcdB inh)
COc1ccc(Br)cc1C=Nn1c(C)nnc1C	none (no result: Vc quorum ag, TcdB inh)
C/C(C=Nn1c(-c2ccncc2)n[nH]c1=S)=C\c1ccco1	none (no result: Vc quorum ag, TcdB inh)
CC(C)COc1ccc(C(=NO)c2ccccc2)cc1	ugtP null kill 86.3 (no result: Vc quorum ag, TcdB inh)
CCCCOC(=O)CNc1n[nH]c(=S)[nH]c1=O	none (no result: TcdB inh)
CN(CC=Cc1ccccc1)Cc1cccc2ccccc12	none (no result: Vc quorum ag, TcdB inh)
CC(C(=O)NC1C(=O)N2C(C(=O)O)=C(CSc3nnnn3C)CSC12)n1cc(Cl)cn1 (stereo not given)	Sa RN4220 lethal 99.8, ugtP null kill 100.2
CC(=O)Nc1ccc(N(C(=O)c2ccco2)C(C(=O)NC2CCCC2)c2cccs2)cc1 (stereo not given)	TcdB inh 13.4
O=S(=O)(N=C(Sc1ccc(Cl)cc1)c1ccccc1)c1ccccc1	ugtP null kill 92 (no result: Vc quorum ag, TcdB inh)
CCOC(=O)CC1c2cc(F)ccc2S(=O)(=O)N1c1ccccc1 (stereo not given)	none (no result: Vc quorum ag, TcdB inh)
O=C(Nc1ccc(F)cc1)NC1(C(=O)NCc2ccco2)CCCCC1	none (no result: TcdB inh)
CC1=NN(c2ccc(C(=O)O)cc2)C(=O)/C1=C/c1ccc(-c2ccccc2F)o1	none (no result: Sa RN4220 lethal, ugtP null kill)
Cc1cc(C)c(C=C2C(=O)Nc3ccccc32)[nH]1	none (no result: Vc quorum ag, TcdB inh)
Cc1[nH]n(-c2ccccc2)c(=O)c1C=NNc1nncc(-c2ccccc2)n1	Sa RN4220 lethal 96.3, ugtP null kill 98.2 (no result: Vc quorum ag, TcdB inh)
O=C(Nc1ccccc1)c1nnsc1S(=O)c1ccc(Cl)cc1 (stereo not given)	Sa RN4220 lethal 100, ugtP null kill 101 (no result: TcdB inh)
O=C(Nc1ccccc1F)N1C[C@@H]2N[C@H](C1)C2c1ccc(-c2ccccc2)cc1 (stereo not given in full)	none (no result: Vc quorum ag, Sa RN4220 lethal, ugtP null kill)
Cc1nn(Cc2ccccc2)c(Cl)c1C=NNC(=O)CNc1cccc(C(F)(F)F)c1	none (no result: Vc quorum ag, TcdB inh)
Cc1[nH]n(-c2ccccc2)c(=O)c1/C=N/Nc1nncc(-c2ccccc2)n1	none (no result: Sa RN4220 lethal, ugtP null kill)
COc1ccc(NC(=O)CC(C)=NNC(=O)c2ccncc2)c([N+](=O)[O-])c1	none (no result: Vc quorum ag, TcdB inh)
CC(CCc1oc2ccc(Cl)cc2c1-c1ccc(C)o1)=NO	ugtP null kill 87.0 (no result: Vc quorum ag, TcdB inh)
COc1ccc(C2C=CCN(C(=O)CC(C)C)CC(=O)N2Cc2ccc(F)cc2)cc1 (stereo not given)	none (no result: Vc quorum ag, TcdB inh)
Cc1ccc(S(=O)(=O)Oc2cccc(/C=N/Nc3ccc(C(=O)O)cc3)c2)cc1	TcdB inh 11 (no result: Sa RN4220 lethal, ugtP null kill)
COC(=O)c1ccc(-n2c(C)ccc2-c2ccccc2)cc1	ugtP null kill 97
COC(=O)NN=Cc1sc(N2CCCCC2)nc1-c1cccs1	none (no result: Vc quorum ag, TcdB inh)
CC1(C)CC(=O)CC(=NNC(=O)COc2ccc(Cl)cc2Cl)C1	none (no result: Vc quorum ag, TcdB inh)
Cc1ccc(C(=O)Nc2c(-c3cccs3)c(=O)c3ccccc3n2C)cc1	none (no result: TcdB inh)
O=C1C2CCC3C(=NOCC(O)COCc4ccco4)CC(O)C(O)C3C2C(=O)N1c1ccc(F)cc1F (stereo not given)	none (no result: Vc quorum ag, TcdB inh)
